Binding signal data for 42 sequences are collected here from PMC7819943, “Rice protein-binding microarrays: a tool to detect cis-acting elements near promoter regions in rice”.

Whole data set: some 68,000 sequences, median “fluorescence intensity (a.u.)” near 9,100, cut for the highest 2% near 16,000. The entries come from a sample that favours the highest values as a whole.

The assay deals with OsWRKY34 (Oryza sativa, UniProt Q0JBA9 1-250). Description: protein-binding microarray (RPBM); PBS, 2% BSA, 51.3 ng/ul salmon testes DNA, 50 uM zinc acetate, 200 nM TF, 25 C, 1 h; high values mean tight binding. The conditions noted are these: protein: recombinant; tags: N-terminal polyhistidine and DsRed monomer fusion (pET32a); label: CyDye5-dUTP incorporated in the synthesized complementary strand; 3' TTTTT single-stranded linker to array surface; dsDNA, one strand shown. The method, boiled down: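 Transcription factors were made in E. coli BL21-CodonPlus as N-terminal fusions to a polyhistidine tag and DsRed, then purified on Ni–NTA. After primer extension with Cy5-dUTP and blocking with 2% BSA, a custom Agilent array was exposed for 1 h at 25 °C to 200 nM protein in PBS, 2% BSA, salmon testes DNA and 50 µM zinc acetate. Washed arrays were scanned on an Axon 4000B, and the binding signal is per-feature fluorescence intensity in arbitrary units.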
OsWRKY34, sequence (Q0JBA9 entry or part of it): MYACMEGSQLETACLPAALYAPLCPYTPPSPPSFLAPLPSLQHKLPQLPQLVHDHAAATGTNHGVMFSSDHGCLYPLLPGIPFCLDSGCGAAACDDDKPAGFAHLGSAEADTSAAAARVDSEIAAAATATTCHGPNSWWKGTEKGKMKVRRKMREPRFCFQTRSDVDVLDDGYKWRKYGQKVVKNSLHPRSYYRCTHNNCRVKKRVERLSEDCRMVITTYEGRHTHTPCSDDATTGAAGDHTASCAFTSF
On to “GCCGATAGAGGCATGGGGTTTGTTCAGATTGATGTCATTTCGGAGTCACCTAGTGCAG”, for which the binding signal was 9370 fluorescence intensity (a.u.).

As for “CTAGCTTTGAGGTGGAGGTGGTGGTGGAGGAGGAGGAGGACGGAGTCACCTAGTGCAG”, the binding signal is 12600 fluorescence intensity (a.u.). For “GCCATTATATCTGCAGTTCTTTTCTGTGCTAAAATTTTAGCGGAGTCACCTAGTGCAG” the value was 17100 fluorescence intensity (a.u.); for “CTAGGGTTAGGGGTTTGGGTGGGGAAATTTTCACGAGGGACGGAGTCACCTAGTGCAG”, 14600 fluorescence intensity (a.u.).

Regarding “GAAAAAAATGTAAAAACTGTTGACTTTTAGTCAACGCCATCGGAGTCACCTAGTGCAG”, the binding signal is 16400 fluorescence intensity (a.u.).

For “TTGCTGTCTTGCGTGTTCATGCTGCCCCGCGGGCGTTGAGCGGAGTCACCTAGTGCAG”, the binding signal was 9010 fluorescence intensity (a.u.). The value for “AAGCGATCGGGGCGGCGGAGGAGGTGGGTGGGAGGGAGGGCGGAGTCACCTAGTGCAG” was 30200 fluorescence intensity (a.u.); that for “GTCCTGCTGCTTCCGCCGCCGCCACCGTCCTGCTGCTTCCCGGAGTCACCTAGTGCAG” was 9500 fluorescence intensity (a.u.); that for “TGATTTTTTAGGGAGGGGTGGTTAGTATAAGAGGGTTTTCCGGAGTCACCTAGTGCAG” was 20000 fluorescence intensity (a.u.). The value for “AAACGAATAGTCAAACGTTGATCGAAAAGTCAACGGCGTCCGGAGTCACCTAGTGCAG” was 19300 fluorescence intensity (a.u.); that for “GGAATTTCTCAGCTCACACGAGTCACGGACCCACCACCACCGGAGTCACCTAGTGCAG” was 8960 fluorescence intensity (a.u.); that for “AGTTGTCCTGCTTTTTTGCTTTCCTAATCTGTTTCCATTTCGGAGTCACCTAGTGCAG” was 13300 fluorescence intensity (a.u.).

For the sequence “CCTCTTGCTATGTGCTGCTCTTCCTTGTTCTTCTTGCCTACGGAGTCACCTAGTGCAG”, the binding signal is 10800 fluorescence intensity (a.u.). For the sequence “CATGTCTATCTTTCTACTATTTATTTTTTTTTGGCAGAGACGGAGTCACCTAGTGCAG”, the binding signal was 12700 fluorescence intensity (a.u.). The value for “GCGAGGTCGGGGAGGTGGGTGCACAGTGCCCTGCGAGATGCGGAGTCACCTAGTGCAG” was 8120 fluorescence intensity (a.u.); that for “ATGGCTCGGTGGTGCACTATTTTTTTTTTAACTTAATTTGCGGAGTCACCTAGTGCAG” was 12100 fluorescence intensity (a.u.); that for “GTAGCTCGTCGTCACTGCCCATAGTACTCTGGCTTAGCTACGGAGTCACCTAGTGCAG” was 8030 fluorescence intensity (a.u.). The value for “TTGTCCTCAGCCGGCAGTGTAGGTTCCGGGAGGGCGGGGTCGGAGTCACCTAGTGCAG” was 19300 fluorescence intensity (a.u.).

As for “GTATTTTAAGCATATTTTTTCGTTTTTTATATTTGTAAAACGGAGTCACCTAGTGCAG”, the binding signal is 11000 fluorescence intensity (a.u.). For “TTTCTTCCATACTGAAATGTGTATCTTAGCTACTGAAGCTCGGAGTCACCTAGTGCAG” the value was 8440 fluorescence intensity (a.u.). For “GCCTTCATCATATTCCCAGCTGGTAACTCTATCCATTGACCGGAGTCACCTAGTGCAG”, the binding signal was 16400 fluorescence intensity (a.u.). For “ATGTCACCAAGCGGTATAGGTCTGAATGTATTGATGTGCCCGGAGTCACCTAGTGCAG” the value was 9370 fluorescence intensity (a.u.); for “GTGGTTTCATCTATTTTGTGTTGTTTACTCGTATCTGTTACGGAGTCACCTAGTGCAG”, 10600 fluorescence intensity (a.u.); for “TCGTCATCATCCTCGCCGCCATCGCCATCGCCATTGCCTACGGAGTCACCTAGTGCAG”, 9180 fluorescence intensity (a.u.). For “CCCCATTTTCTTTGTTTCTACTTCTCTTTCCCTTTCTTGTCGGAGTCACCTAGTGCAG” the value was 10700 fluorescence intensity (a.u.); for “CTCATCCGATTCCTGCGTTTTTCCTGCGCTCCAATCAAACCGGAGTCACCTAGTGCAG”, 9990 fluorescence intensity (a.u.). Take “AACTTGCGAAAATTTGACTATCAATTAGCTGGGCGATTGACGGAGTCACCTAGTGCAG”: the binding signal is 32700 fluorescence intensity (a.u.). The value for “AGCACCTACGGCGGCGTCTTCTCCTACTGCCTACCGCCGACGGAGTCACCTAGTGCAG” was 9000 fluorescence intensity (a.u.). The value for “CTCACCTACCGCATCTGTGTTCCTTTTGCTTTCTTTCTTTCGGAGTCACCTAGTGCAG” was 18100 fluorescence intensity (a.u.). For “GTATTTTCGATTGTTTACACTATAATTAGACTGTTTTATACGGAGTCACCTAGTGCAG” the value was 8600 fluorescence intensity (a.u.).

On to “GCCGGCTAAACTGGCTTATTGTACTTGCTCTTACTTGACTCGGAGTCACCTAGTGCAG”, for which the binding signal was 9430 fluorescence intensity (a.u.).

“TGATTTTTTGACAAACATTTGACCTTTCGTCTTATTTAAACGGAGTCACCTAGTGCAG”: the binding signal was 8620 fluorescence intensity (a.u.). The value for “CACGCACCGCCCATGCGTCCTTATCCACCCACCTCTCCACCGGAGTCACCTAGTGCAG” was 8240 fluorescence intensity (a.u.); that for “ATCTCCGCCGCCGCCGCCTCCTACTCGTCGCCCTCCTCCTCGGAGTCACCTAGTGCAG” was 10300 fluorescence intensity (a.u.). For “CGATTATTTCACTAGAGGCAACCATACTGCTACCAAATCCCGGAGTCACCTAGTGCAG” the value was 10200 fluorescence intensity (a.u.); for “CCTCGCTCCTCCTCGTCGCAGATCGATCTCAAACCTTCAGCGGAGTCACCTAGTGCAG”, 8730 fluorescence intensity (a.u.); for “TTTCATTTCACTCGCTGGCATTTCATCTCCTTGACCTATCCGGAGTCACCTAGTGCAG”, 9400 fluorescence intensity (a.u.). The value for “GCACCCACAGTTCCATGAGACACATAGAAGTTTTACACAACGGAGTCACCTAGTGCAG” was 10600 fluorescence intensity (a.u.); that for “TAATTTTACTCGATACTCTATGTACCCCTGAAATTTCGCTCGGAGTCACCTAGTGCAG” was 9560 fluorescence intensity (a.u.); that for “CCAACCGCCGCGCCGCTTCGCTGTCTTCACCGTGCCGCTCCGGAGTCACCTAGTGCAG” was 8620 fluorescence intensity (a.u.).

Turning to “ATCATATGAACACGTTATCTTTTTATTTTATACCGGTTCACGGAGTCACCTAGTGCAG”, the binding signal was 8840 fluorescence intensity (a.u.). The value for “GTGTGTGCATGCTGATAGCTTGGTCTCTTGAGGATAATTGCGGAGTCACCTAGTGCAG” was 9730 fluorescence intensity (a.u.).
